Experimental data taken from PubChem BioAssay (NCI).
About 83,000 compounds went through this panel and 20% of them were active in at least one assay; those are over-represented in the sample as a whole.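 Cell lines were cultured in 96-well plates, exposed to a single compound concentration, and assessed for percent growth 48 hours later.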 Activity calls are given as the source filed them. The calls were made as follows: active = growth percent below 10; inactive = the rest.

Columns and labels:
Assay in all cases: NCI-60 one-dose screen, 48 h (100 = growth as untreated, 0 = no growth, -100 = all killed)
Conditions in all cases: 10 µM unless noted
DU-145 prostate = system: DU-145 prostate
K-562 leukemia = system: K-562 leukemia
MALME-3M melanoma = system: MALME-3M melanoma
MDA-MB-231 breast = system: MDA-MB-231 breast
RXF 393 renal = system: RXF 393 renal
SF-268 CNS = system: SF-268 CNS
SF-295 CNS = system: SF-295 CNS
SF-539 CNS = system: SF-539 CNS
UACC-257 melanoma = system: UACC-257 melanoma
M14 melanoma = system: M14 melanoma

Measured: growth

CCNC(=O)C#Cc1ccc2c(C(=Nc3ccc(CN(C)C)cc3)c3ccccc3)c(O)[nH]c2c1
inactive: DU-145 prostate 44.3% | SF-268 CNS 47.8% | SF-295 CNS 59.8%
active: K-562 leukemia 9.16% | MALME-3M melanoma -11.3% | MDA-MB-231 breast 3.36% | RXF 393 renal -33.7% | SF-539 CNS -6.1% | UACC-257 melanoma -36.3% | M14 melanoma -33.7%

CCN1CCN(Cc2ccc(-c3cc4c(N[C@H](C)c5ccccc5)ncnc4[nH]3)cc2)CC1
active: K-562 leukemia 5.11% | MALME-3M melanoma 1.62% | UACC-257 melanoma -5.38% | M14 melanoma 7.83%
inactive: DU-145 prostate 40.5% | MDA-MB-231 breast 30.3% | RXF 393 renal 26.4% | SF-268 CNS 52% | SF-295 CNS 68.8% | SF-539 CNS 60.5%

Cc1nc(N)sc1-c1ccnc(Nc2ccc(N3CCOCC3)cc2)n1
inactive: DU-145 prostate 33.2% | K-562 leukemia 59.1% | MALME-3M melanoma 47.8% | MDA-MB-231 breast 29.5% | RXF 393 renal 18.3% | SF-268 CNS 28.5% | SF-295 CNS 25.3% | SF-539 CNS 25.6% | UACC-257 melanoma 71.9% | M14 melanoma 36.8%

COc1ccc(-c2ccc3ncc4c(c3c2)n(-c2ccc(N3CCNCC3)c(C(F)(F)F)c2)c(=O)n4C)cn1
active: DU-145 prostate -89.4% | K-562 leukemia -48.2% | MALME-3M melanoma -75.3% | MDA-MB-231 breast -77.4% | RXF 393 renal -83.2% | SF-268 CNS -76.3% | SF-295 CNS -91.8% | SF-539 CNS -84.7% | UACC-257 melanoma -72.2% | M14 melanoma -83.2%

Cn1cnc2c(F)c(Nc3ccc(Br)cc3F)c(C(=O)NOCCO)cc21
active: MALME-3M melanoma -2.35% | UACC-257 melanoma -25.8% | M14 melanoma 2.5%
inactive: DU-145 prostate 64.2% | K-562 leukemia 49.4% | MDA-MB-231 breast 34.9% | RXF 393 renal 19.5% | SF-268 CNS 70.8% | SF-295 CNS 76.3% | SF-539 CNS 62.6%

Cn1cnc2c(F)c(Nc3ccc(Br)cc3Cl)c(C(=O)NOCCO)cc21
active: MALME-3M melanoma -16.2% | UACC-257 melanoma -21.2% | M14 melanoma 6.05%
inactive: DU-145 prostate 69.6% | K-562 leukemia 47.2% | MDA-MB-231 breast 24.7% | RXF 393 renal 14.7% | SF-268 CNS 77.2% | SF-295 CNS 82.8% | SF-539 CNS 69%

CC1=CC2c3oc(-c4ccccc4)c(C(=O)c4ccccc4)c3CNC2C=C1 (stereo not given)
inactive: DU-145 prostate 112% | K-562 leukemia 95.8% | MALME-3M melanoma 98.8% | MDA-MB-231 breast 88.4% | RXF 393 renal 94.2% | SF-268 CNS 97.9% | SF-295 CNS 95.9% | SF-539 CNS 109% | UACC-257 melanoma 70.6% | M14 melanoma 96.1%

Cc1cc(C)n(CC(=O)Nc2ccc(-c3nc4ccccc4s3)cc2)n1
inactive: DU-145 prostate 103% | K-562 leukemia 100% | MALME-3M melanoma 108% | MDA-MB-231 breast 108% | RXF 393 renal 129% | SF-268 CNS 100% | SF-295 CNS 103% | SF-539 CNS 98.6% | UACC-257 melanoma 107% | M14 melanoma 111%

C[C@H]1Oc2cc(cnc2N)-c2c(nn(C)c2C#N)CN(C)C(=O)c2ccc(F)cc21
inactive: DU-145 prostate 91.9% | K-562 leukemia 79.4% | MALME-3M melanoma 95.6% | MDA-MB-231 breast 69.7% | RXF 393 renal 85.5% | SF-268 CNS 73.1% | SF-295 CNS 85.9% | SF-539 CNS 96.4% | UACC-257 melanoma 58.5% | M14 melanoma 71.9%

CC[C@H](Nc1ncnc2nc[nH]c12)c1nc2cccc(F)c2c(=O)n1-c1ccccc1
inactive: DU-145 prostate 62.4% | K-562 leukemia 83.6% | MALME-3M melanoma 88.9% | MDA-MB-231 breast 89.1% | SF-268 CNS 71% | SF-295 CNS 57.9% | SF-539 CNS 102% | UACC-257 melanoma 39.9% | M14 melanoma 85.3%
active: RXF 393 renal 2.02%

CC(C)Nc1cc(-c2c[nH]c(C(=O)N[C@H](CO)c3cccc(Cl)c3)c2)c(Cl)cn1
active: MALME-3M melanoma 9.08% | RXF 393 renal 2.5% | UACC-257 melanoma -9.52% | M14 melanoma 3.28%
inactive: DU-145 prostate 57.4% | K-562 leukemia 19.8% | MDA-MB-231 breast 20.1% | SF-268 CNS 59.6% | SF-295 CNS 45.6% | SF-539 CNS 45.2%

Cn1cc(-c2[nH]c3cc(NC(=O)[C@H](N)C4CCCCC4)cc4c3c2C=NNC4=O)cn1
active: K-562 leukemia -59.6% | MALME-3M melanoma -56.2% | MDA-MB-231 breast -67.7% | RXF 393 renal -85.1% | SF-268 CNS -23.4% | SF-539 CNS -84.8% | M14 melanoma -17.6%
inactive: DU-145 prostate 30.5% | SF-295 CNS 16.8% | UACC-257 melanoma 21.1%

CCOc1cccc(/C=N/NC(=O)c2ccccc2Nc2ccnc(C(F)(F)F)c2)c1O
inactive: DU-145 prostate 26.2% | K-562 leukemia 15.5% | MALME-3M melanoma 18.1% | MDA-MB-231 breast 47% | RXF 393 renal 23.9% | SF-268 CNS 13% | SF-295 CNS 17.7% | UACC-257 melanoma 10.2%
active: SF-539 CNS 0.222% | M14 melanoma -29.2%

Cc1cc(C(O)CN(C)C)cc2c1ccc1cc(C(C)C)ccc12 (stereo not given)
inactive: DU-145 prostate 55.7% | SF-268 CNS 62.2% | SF-539 CNS 71.5%
active: K-562 leukemia -20.2% | MALME-3M melanoma -77.3% | MDA-MB-231 breast -35.1% | RXF 393 renal -47.8% | SF-295 CNS -66.1% | UACC-257 melanoma -74.4% | M14 melanoma -100%

O=C(/C=C/c1ccc2c(c1)OCO2)c1c(O)c2ccccc2oc1=O
inactive: DU-145 prostate 109% | K-562 leukemia 69.4% | MALME-3M melanoma 101% | MDA-MB-231 breast 103% | RXF 393 renal 135% | SF-268 CNS 93.6% | SF-295 CNS 100% | SF-539 CNS 105% | UACC-257 melanoma 78.1% | M14 melanoma 94.9%

Cn1ncc(Cl)c1-c1cc(C(=O)N[C@H](CN)Cc2ccc(F)c(F)c2)oc1Cl
inactive: DU-145 prostate 19.1% | SF-268 CNS 23.1%
active: K-562 leukemia -32.7% | MALME-3M melanoma -78.6% | MDA-MB-231 breast -43.8% | RXF 393 renal -52.6% | SF-295 CNS -65.8% | SF-539 CNS -75.1% | UACC-257 melanoma -89.4% | M14 melanoma -78.5%

CO[C@H](C(=O)N[C@@H](CCCCNC(=O)OCc1ccccc1)C(=O)OC(C)(C)C)[C@@H]1Cc2cc3cc(OC4CC(OC5CC(O)C(O)C(C)O5)C(O)C(C)O4)c(C)c(O)c3c(O)c2C(=O)[C@H]1OC1CC(OC2CC(OC3CC(C)(O)C(O)C(C)O3)C(O)C(C)O2)C(O)C(C)O1 (stereo not given in full)
active: K-562 leukemia 5.35% | MALME-3M melanoma -69.4% | MDA-MB-231 breast -71.8% | RXF 393 renal -85.9% | SF-268 CNS -61.5% | SF-295 CNS -89.5% | SF-539 CNS -32% | UACC-257 melanoma -5.47% | M14 melanoma -69.8%
inactive: DU-145 prostate 26.5%

CN1CCC(CNc2ccc3ncc(-c4cccc(OC(F)(F)F)c4)n3n2)CC1
active: K-562 leukemia -47.3% | MALME-3M melanoma -90.2% | MDA-MB-231 breast -80.3% | RXF 393 renal -70.7% | SF-268 CNS -33.1% | SF-295 CNS -71.2% | SF-539 CNS -91.4% | UACC-257 melanoma -87.4% | M14 melanoma -73.3%
inactive: DU-145 prostate 22.5%

CCCCn1c(C)nc2ccc(Nc3nc(N4CCN(C)CC4)nc4nc[nH]c34)cc21
inactive: DU-145 prostate 91.8% | K-562 leukemia 83.2% | MALME-3M melanoma 102% | MDA-MB-231 breast 86.2% | RXF 393 renal 95% | SF-268 CNS 73.2% | SF-295 CNS 105% | SF-539 CNS 87.6% | UACC-257 melanoma 101% | M14 melanoma 107%

Cc1nn(-c2ccccc2)c2c1N=c1s/c(=C\c3cn(-c4ccccc4)nc3-c3ccc(Cl)cc3)c(=O)n1C(C)N2 (stereo not given)
inactive: DU-145 prostate 59.7% | K-562 leukemia 119% | MALME-3M melanoma 124% | MDA-MB-231 breast 78.5% | RXF 393 renal 114% | SF-268 CNS 91% | SF-295 CNS 116% | SF-539 CNS 85.6% | UACC-257 melanoma 111% | M14 melanoma 107%

Cc1ccc(C(=O)Nc2ccc(CN3CCN(C)CC3)c(C(F)(F)F)c2)cc1C#Cc1cnc2cccnn12
active: DU-145 prostate -99.7% | K-562 leukemia -64.9% | MALME-3M melanoma -85.5% | MDA-MB-231 breast -85% | RXF 393 renal -95.1% | SF-268 CNS -96.4% | SF-295 CNS -95.7% | SF-539 CNS -97.2% | UACC-257 melanoma -88.3% | M14 melanoma -88.8%

Cc1cc(NCC(=O)Nc2ccc(-c3nc4ccccc4s3)cc2)no1
inactive: DU-145 prostate 95.9% | K-562 leukemia 83% | MALME-3M melanoma 89.5% | MDA-MB-231 breast 108% | RXF 393 renal 105% | SF-268 CNS 87.4% | SF-295 CNS 96.4% | SF-539 CNS 105% | UACC-257 melanoma 99.7% | M14 melanoma 106%

Cn1ccnc1C(=O)/C=C/c1ccc(CC(=O)Nc2ccc(S(F)(F)(F)(F)F)cc2)cc1
active: DU-145 prostate 8.82% | K-562 leukemia 0.513% | MDA-MB-231 breast -2.8% | RXF 393 renal -70.6% | SF-268 CNS 7.07% | SF-295 CNS -6.63% | SF-539 CNS -84.7% | M14 melanoma -27.4%
inactive: MALME-3M melanoma 51.4% | UACC-257 melanoma 54.6%

CN(C)CCn1c(=O)c2c3cc4c(cc3n(CCN(C)C)c2c2ccc(Cl)cc21)OCO4
inactive: DU-145 prostate 60.6% | MALME-3M melanoma 78.7% | MDA-MB-231 breast 31.6% | RXF 393 renal 57.9% | SF-268 CNS 32% | SF-295 CNS 32.5% | SF-539 CNS 69.9% | UACC-257 melanoma 71.6% | M14 melanoma 50.5%
active: K-562 leukemia -17.8%

COc1cccc(Nc2ncnn3ccc(CN4CC[C@@H](N)[C@H](O)C4)c23)c1
active: K-562 leukemia 2.52% | RXF 393 renal -41.4% | SF-539 CNS -2.77%
inactive: DU-145 prostate 27.1% | MALME-3M melanoma 86.4% | MDA-MB-231 breast 31.3% | SF-268 CNS 45.1% | SF-295 CNS 72.9% | UACC-257 melanoma 76.1% | M14 melanoma 96%

CCCCCCCCCNCCCCCCCCC
active: K-562 leukemia 5.9% | M14 melanoma -48.6%
inactive: DU-145 prostate 76.5% | MALME-3M melanoma 18.4% | MDA-MB-231 breast 66.3% | RXF 393 renal 50.5% | SF-268 CNS 79.8% | SF-295 CNS 66.6% | SF-539 CNS 56.7% | UACC-257 melanoma 67.2%
